{"source": "PubChem BioAssay (NCI)", "note": "About 79,000 compounds went through this panel and 15% of them were active in at least one assay; those are over-represented in the sample as a whole. A number with no mark means an inactive call. The source made the active and inactive calls. No stated cut-off is given here; in the data, active means growth inhibition above about 70%; inactive means the rest. Where a SMILES comes first, the peptide text is derived from it. [ ]: non-standard residue; d: D form. The star is where a group is joined. ξ: configuration not given here. ξF = NC(Cc1ccccc1)C(=O)O; Cbz = O=C(OCc1ccccc1)*; Aib = CC(C)(N)C(=O)O"}
{"test": "NCI Yeast Anticancer Drug Screen. Data for the cln2 rad14 strain (AID 165);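 further: 0% = growth equal to vehicle treated cultures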", "settings": "S. cerevisiae cln2 rad14 strain, stronger effect = higher value; at 50.0 µM unless noted", "how_it_was_run": "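Yeast carrying cln2 and rad14 alterations (cell cycle control and DNA damage repair) were exposed to compounds. Growth inhibition was measured against vehicle-treated controls.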", "units": {"growth inhibition": "%"}}
{"smiles": "Cc1cnc(N)cn1", "note": "(tested in a mixture with another compound)", "growth inhibition": -52.2}
{"smiles": "Cc1ccc(S(=O)(=O)CCN2CCN(C)CC2)cc1", "growth inhibition": -26}
{"smiles": "Cc1nc(C(N)=S)sc1C(=O)C/C(=N/N)C(=O)Nc1ccc(Cl)cc1", "growth inhibition": -3.65}
{"smiles": "CC(=O)NNC(=O)C(N)Cc1ccc(O)cc1", "note": "(configuration not stated)", "growth inhibition": 12.2}
{"smiles": "CN(CCO)CCCC1COc2ccccc2O1", "note": "(configuration not stated)", "growth inhibition": 6.5}
{"smiles": "CC(=O)N1C(Nc2cnc3ccccc3c2)CCN1c1ccccc1", "note": "(configuration not stated)", "growth inhibition": 0.4}
{"smiles": "CC(C)C1CCC2C(CCC3C(C)(C(=O)O)CCCC23C)C1", "note": "(configuration not stated)", "growth inhibition": 21}
{"smiles": "COC(=O)C(C)(C)NC(=O)C(Cc1ccccc1)NC(=O)C(C)(C)NC(=O)OCc1ccccc1", "note": "(configuration not stated) (Cbz-[Aib]-[ξF]-[Aib]-OMe)", "growth inhibition": 23.1}
{"smiles": "COc1ccc(CCNS(=O)(=O)c2c(C)c(C)c(C)c(C)c2C)cc1OC", "growth inhibition": 21.1}
{"smiles": "COc1ccc(/C=C2\\C(=O)Nc3ccccc32)cc1OC", "growth inhibition": -10.4}
{"smiles": "CCCCCC(Br)C(Br)CC(Br)C(Br)CC(Br)C(Br)CCCCC(=O)O", "note": "(configuration not stated)", "growth inhibition": -31.9}
{"smiles": "Nc1cc(S(=O)(=O)O)c(O)c2c1C(=O)c1c(O)c(S(=O)(=O)O)cc(N)c1C2=O", "growth inhibition": -12.8}
{"smiles": "N#CC(C(=S)Nc1ccccc1)=C1Nc2ccccc2N1", "growth inhibition": -2.65}
{"smiles": "N#CCc1nc(-c2cc3ccc(O)cc3oc2=O)cs1", "growth inhibition": 2.8}
{"smiles": "CN1C(=O)/C(=C2\\SC(=O)N(CN3CCOCC3)C2=O)c2ccccc21", "growth inhibition": -7.55}
{"smiles": "O=c1n(-c2ccccc2)c(=O)n(-c2ccccc2)c(=O)n1-c1ccccc1", "growth inhibition": 5}
{"smiles": "COc1ccc(C(OC(=O)Oc2ccccc2)c2ccccc2)cc1", "note": "(configuration not stated)", "growth inhibition": -20.1}
{"smiles": "O=C(O)CS(=O)c1ccc2c3c(cccc13)C(=O)c1ccccc1-2", "note": "(configuration not stated)", "growth inhibition": -0.05}
{"smiles": "O=C(CCl)NNC1=Nc2ccc(Cl)cc2SC1", "growth inhibition": 0.6}
{"smiles": "Clc1ccc(C2ON=C(c3ccccc3)N2C23CC4CC(CC(C4)C2)C3)cc1Cl", "note": "(configuration not stated)", "growth inhibition": -20}
{"smiles": "O=C(NC(NC(=O)c1ccccc1)c1ccccc1)c1ccccc1", "growth inhibition": -55.2}
{"smiles": "C1COC2(OC1)OCCCO2", "growth inhibition": -71.5}
{"test": "NCI Yeast Anticancer Drug Screen. Data for the bub3 strain (AID 167)", "settings": "S. cerevisiae bub3 mutant strain, stronger effect = higher value; at 50.0 µM unless noted", "how_it_was_run": "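Whole-cell yeast assay. The mutant strain was incubated with compounds, and growth inhibition was determined by comparison with vehicle-treated cells.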"}
{"smiles": "CCOC(=O)[C@]12C3C=CC(C3)C1C(=O)C1OC12", "note": "(some centres not stated)", "growth inhibition": "-26.6%"}
{"smiles": "Cc1nnc(N)nc1C", "growth inhibition": "-1.3%"}
{"smiles": "Nc1nc2ncc(COc3ccc(C(=O)O)cc3)nc2c(=O)[nH]1", "growth inhibition": "53.2%"}
{"smiles": "COc1ccc(CCC(=O)c2ccc(N)cc2)cc1", "growth inhibition": "-3.75%"}
{"smiles": "CC1CCC(C(=O)O)(C(Br)C(=O)O)CC1", "note": "(configuration not stated)", "growth inhibition": "-20.8%"}
{"smiles": "CCCC1([N+](=O)[O-])c2ccccc2-c2ccc([N+](=O)[O-])cc21", "note": "(configuration not stated)", "growth inhibition": "46.1%"}
{"smiles": "CCN(CC)OC(=O)/C=C/c1ccccc1", "growth inhibition": "-3.3%"}
{"smiles": "Cc1ccc(O)c(C=NCCN=Cc2cc(C)ccc2O)c1.[Cu+2]", "growth inhibition": "-20.6%"}
{"smiles": "O=C1c2ccccc2C(=O)N1/N=[N+](\\[O-])c1ccccc1", "growth inhibition": "25.3%"}
{"smiles": "Cc1cc(C)c([N+](=O)[O-])cc1N", "growth inhibition": "22.8%"}
{"smiles": "Cc1[nH]c(N)nc(=S)c1CCCNc1ccccc1", "growth inhibition": "-32.3%"}
{"smiles": "CN(C)C(=S)/N=c1\\ssc(=S)n1Cc1cccnc1", "growth inhibition": "-13.7%"}
{"smiles": "ClC(Cl)CN(Cc1ccccc1)c1ncc[nH]1", "growth inhibition": "8.05%"}
{"smiles": "CC(C)(C)NC(=O)Nc1ccc2ccccc2c1", "growth inhibition": "-24.1%"}
{"smiles": "COc1cc2ccc(Cc3nccc4cc(OC)c(OC)cc34)cc2cc1OC", "growth inhibition": "97% (active)"}
{"smiles": "CC(=O)Nc1cc(S(=O)(=O)O)cc2cc(S(=O)(=O)O)cc(O)c12", "growth inhibition": "15.6%"}
{"smiles": "CC(=O)OC1COC(N2C(=O)C(=O)c3c(C)cc(Cl)nc32)C(OC(C)=O)C1OC(C)=O", "note": "(configuration not stated)", "growth inhibition": "-24.1%"}
{"smiles": "O=C(CC(CC(=O)C(c1ccccc1)c1ccccc1)c1ccccc1)C(c1ccccc1)c1ccccc1", "growth inhibition": "-8.3%"}
{"smiles": "Cc1cnc(N)cn1", "note": "(tested in a mixture with another compound)", "growth inhibition": "3.4%"}
{"smiles": "Cc1ccc(S(=O)(=O)CCN2CCN(C)CC2)cc1", "growth inhibition": "-2.65%"}
{"smiles": "Cc1nc(C(N)=S)sc1C(=O)C/C(=N/N)C(=O)Nc1ccc(Cl)cc1", "growth inhibition": "-17.8%"}
{"smiles": "CC(=O)NNC(=O)C(N)Cc1ccc(O)cc1", "note": "(configuration not stated)", "growth inhibition": "2.95%"}
{"smiles": "CN(CCO)CCCC1COc2ccccc2O1", "note": "(configuration not stated)", "growth inhibition": "-8.65%"}
{"smiles": "CC(=O)N1C(Nc2cnc3ccccc3c2)CCN1c1ccccc1", "note": "(configuration not stated)", "growth inhibition": "1.25%"}
{"smiles": "CC(C)C1CCC2C(CCC3C(C)(C(=O)O)CCCC23C)C1", "note": "(configuration not stated)", "growth inhibition": "-12.8%"}
{"smiles": "COC(=O)C(C)(C)NC(=O)C(Cc1ccccc1)NC(=O)C(C)(C)NC(=O)OCc1ccccc1", "note": "(configuration not stated) (Cbz-[Aib]-[ξF]-[Aib]-OMe)", "growth inhibition": "12.4%"}
{"smiles": "COc1ccc(CCNS(=O)(=O)c2c(C)c(C)c(C)c(C)c2C)cc1OC", "growth inhibition": "21.2%"}
{"smiles": "COc1ccc(/C=C2\\C(=O)Nc3ccccc32)cc1OC", "growth inhibition": "-1.95%"}
{"smiles": "CCCCCC(Br)C(Br)CC(Br)C(Br)CC(Br)C(Br)CCCCC(=O)O", "note": "(configuration not stated)", "growth inhibition": "-0.7%"}
{"smiles": "Nc1cc(S(=O)(=O)O)c(O)c2c1C(=O)c1c(O)c(S(=O)(=O)O)cc(N)c1C2=O", "growth inhibition": "-9.35%"}
{"smiles": "N#CC(C(=S)Nc1ccccc1)=C1Nc2ccccc2N1", "growth inhibition": "-20.1%"}
{"smiles": "N#CCc1nc(-c2cc3ccc(O)cc3oc2=O)cs1", "growth inhibition": "-12.4%"}
{"smiles": "CN1C(=O)/C(=C2\\SC(=O)N(CN3CCOCC3)C2=O)c2ccccc21", "growth inhibition": "-39%"}
{"smiles": "O=c1n(-c2ccccc2)c(=O)n(-c2ccccc2)c(=O)n1-c1ccccc1", "growth inhibition": "7.45%"}
{"smiles": "COc1ccc(C(OC(=O)Oc2ccccc2)c2ccccc2)cc1", "note": "(configuration not stated)", "growth inhibition": "-16.4%"}
{"smiles": "O=C(O)CS(=O)c1ccc2c3c(cccc13)C(=O)c1ccccc1-2", "note": "(configuration not stated)", "growth inhibition": "-30.8%"}
{"smiles": "O=C(CCl)NNC1=Nc2ccc(Cl)cc2SC1", "growth inhibition": "5.8%"}
{"smiles": "Clc1ccc(C2ON=C(c3ccccc3)N2C23CC4CC(CC(C4)C2)C3)cc1Cl", "note": "(configuration not stated)", "growth inhibition": "-7.9%"}
{"smiles": "O=C(NC(NC(=O)c1ccccc1)c1ccccc1)c1ccccc1", "growth inhibition": "8.55%"}
{"smiles": "C1COC2(OC1)OCCCO2", "growth inhibition": "8.75%"}
